Hits are enriched below; roughly 11% of the tested compounds scored in any of these assays.
HP1b binding inh – HP1-beta chromodomain-methylated histone interaction inhibition; Potency, µM (top dose mostly 114 µM), without a hit: at the highest dose activity change, negative = inhibition, most hits filed as inhibitors; hit rate 0.56% among 390,000; AlphaScreen HP1-beta / biotin-H3K9me3 peptide binding; P83916; note: potency is the fitted concentration of half-maximal effect; nearly all actives have a fitted effect of over 70% in size
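HP1-beta protein (50 nM final) preincubated 30 min at room temperature with biotinylated H3(1-18)K9me3 peptide (50 nM) in PBS pH 7.4, 0.01% Tween-20, then compound added for 30 min. AlphaScreen streptavidin donor/nickel chelate acceptor beads (10 ug/mL final), 30 min dark, luminescence read.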
JMJD2A Tudor inh – JMJD2A Tudor domain (human) inhibition. hit rate 4.4% among 390,000. AlphaScreen JMJD2A-Tudor / H3K4me3 peptide binding. O75164. Potency, µM (highest dose often 114 µM), without a hit: top-dose activity change, negative = inhibition, usual class: inhibitors; note: potency is the fitted concentration of half-maximal effect; % is set by controls: 0 for no effect and ±100 for the full control effect; nearly all actives have a fitted effect of over 50% in size
G9a inh – blocks human histone lysine methyltransferase G9a. hit rate 8.8% among 350,000. Potency, µM (top dose mostly 102 µM), inactives show top-dose activity, negative = inhibition, actives largely listed as inhibitors. G9a H3K9 monomethylation, AlphaScreen, 2 h. Q96KQ7; note: potency is the fitted concentration of half-maximal effect; % is set by controls: 0 for no effect and ±100 for the full control effect; nearly all actives have a fitted effect of over 75% in size
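Compounds were preincubated with 20 nM G9a for 15 min, after which biotinylated H3K9 peptide (500 nM) and SAM (20 uM) started a 2 h room-temperature reaction. Monomethylated product was quantified by antibody-based AlphaScreen chemiluminescence.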
BAZ2B inh – blocks human BAZ2B; hit rate 4.4% among 360,000; AlphaScreen BAZ2B-H3K14Ac peptide displacement; AID 504333; Potency, µM (series often up to 114 µM), for the others: at the highest dose activity change, negative = inhibition, most hits filed as inhibitors; note: potency is the fitted concentration of half-maximal effect; % is set by controls: 0 for no effect and ±100 for the full control effect; nearly all actives have a fitted effect of over 60% in size
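Multi-concentration screen (max 110 uM) measuring displacement of acetylated histone H3 peptide from BAZ2B by AlphaScreen, using 50 nM protein, 50 nM peptide and 10 ug/mL streptavidin donor plus Ni-chelate acceptor beads.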
PI5P4K alpha inh – inhibitors of human PI5P4K alpha; PI5P4Kalpha enzyme, ADP-Glo luminescence, 60 min; active compounds read low; max response, %; hit rate 1.2% among 330,000; active = max response of -50% or lower; inconclusive = between -30% and -50%; inactive = -30% or higher; note: value at the top dose of about 77 µM; % is set by controls: 0 for no effect and ±100 for the full control effect
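Reactions run in 0.038 M HEPES pH 7.4, 0.28 mM EGTA, 0.1% CHAPS and 5% DMSO, with PI5P4Kalpha, substrate, compound and 5 microM ATP final, one hour at room temperature. Readout is ADP-Glo luminescence.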
L3MBTL1 inh – blocks human L3MBTL1 | Q9Y468 | AlphaScreen L3MBTL1–H3K9me1 peptide binding | Potency, µM (top dose mostly 57.1 µM), for the others: top-dose activity, negative = inhibition, most hits filed as inhibitors | hit rate 0.66% among 230,000 | AID 485360; note: potency is the fitted concentration of half-maximal effect; % is set by controls: 0 for no effect and ±100 for the full control effect; nearly all actives have a fitted effect of over 60% in size
Target sequence (Q9Y468 whole entry, looked up): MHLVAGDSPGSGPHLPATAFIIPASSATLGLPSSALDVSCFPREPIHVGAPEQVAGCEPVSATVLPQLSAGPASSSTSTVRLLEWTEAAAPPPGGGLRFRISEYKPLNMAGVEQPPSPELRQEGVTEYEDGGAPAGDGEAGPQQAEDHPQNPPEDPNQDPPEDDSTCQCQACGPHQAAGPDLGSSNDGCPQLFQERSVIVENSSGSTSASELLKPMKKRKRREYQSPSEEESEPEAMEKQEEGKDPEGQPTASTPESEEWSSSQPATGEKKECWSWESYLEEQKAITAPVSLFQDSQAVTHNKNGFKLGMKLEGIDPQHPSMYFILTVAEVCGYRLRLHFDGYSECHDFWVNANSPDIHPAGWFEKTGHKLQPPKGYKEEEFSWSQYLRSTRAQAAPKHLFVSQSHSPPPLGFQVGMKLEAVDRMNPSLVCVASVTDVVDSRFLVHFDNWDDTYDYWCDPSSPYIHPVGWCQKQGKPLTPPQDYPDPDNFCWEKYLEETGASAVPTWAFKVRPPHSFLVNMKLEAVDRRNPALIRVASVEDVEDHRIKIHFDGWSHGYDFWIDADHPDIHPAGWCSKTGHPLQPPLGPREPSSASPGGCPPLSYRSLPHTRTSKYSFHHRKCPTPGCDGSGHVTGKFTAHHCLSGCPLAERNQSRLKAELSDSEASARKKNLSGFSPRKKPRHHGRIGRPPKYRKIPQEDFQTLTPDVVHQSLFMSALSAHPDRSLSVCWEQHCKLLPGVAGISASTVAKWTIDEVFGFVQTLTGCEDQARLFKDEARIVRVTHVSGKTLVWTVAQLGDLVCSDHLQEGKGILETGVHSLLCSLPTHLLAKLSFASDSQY
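AlphaScreen assay: L3MBTL1 (50 nM final) was preincubated 30 min at room temperature with biotinylated H3(1-15)K9me1 peptide (75 nM final), then 30 min with library compounds; streptavidin donor and nickel chelate acceptor beads (10 ug/mL final) added, 30 min dark.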
* marks the source's active call; other numbers are inactive results; [ ] = remark or other dose. Unless noted, calls come from the whole dose curve; as a rule, active = well fitted inhibition curve with a large enough effect; inconclusive = small, poorly fitted or top-dose-only effect; inactive = no such curve, though single readings can be large or run the other way.

For Fc1ccc(Nc2nc(-c3ccoc3)nc3ccccc23)cc1 the results were G9a inh 12.2%[0.501 µM].
Screening COc1ccc(Cl)cc1NC(=O)C/C(C)=N/NC(=O)Cc1ccccc1 returned HP1b binding inh 36.4%, JMJD2A Tudor inh -1.8%, G9a inh -29.4%, BAZ2B inh -23.4%, PI5P4K alpha inh 0.6 and L3MBTL1 inh -11.6%.
Cc1nc2ccn(Cc3ccco3)c(=O)c2cc1C(=O)NCc1ccccc1F was read as HP1b binding inh 52.1%, JMJD2A Tudor inh -10.3%, G9a inh -1.7%[59 µM] and BAZ2B inh -14.8%.
For O=C(Cc1cc(=O)[nH][nH]1)N/N=C/C=C/c1ccccc1 the results were HP1b binding inh -15.4%, JMJD2A Tudor inh inconclusive, G9a inh 9.4%, BAZ2B inh -34.1%, PI5P4K alpha inh -60.5* and L3MBTL1 inh -7.7%.
Screening O=[N+]([O-])c1cccc(C(=S)N2CCN(c3ccccc3F)CC2)c1 returned HP1b binding inh inconclusive, JMJD2A Tudor inh inconclusive, G9a inh 20µM*, BAZ2B inh inconclusive, PI5P4K alpha inh -0.7 and L3MBTL1 inh -2.3%.
CN(CC(=O)NCCc1ccc(S(N)(=O)=O)cc1)Cc1c(F)cccc1Cl was read as HP1b binding inh 19.9%, JMJD2A Tudor inh -3.2%, G9a inh 50.1µM*, BAZ2B inh 21.9% and PI5P4K alpha inh -10.3.
`c1cnc2ccc3ncccc3c2c1` gave HP1b binding inh 54.0%, JMJD2A Tudor inh -6.6%[11.4 µM], G9a inh inconclusive, BAZ2B inh -17.4%, PI5P4K alpha inh -21.3 and L3MBTL1 inh -21.8%.
For COc1cc(/C=N/NC(=O)CCc2ccccc2)ccc1O the results were HP1b binding inh 28.1%, JMJD2A Tudor inh 12.6%[57.1 µM], G9a inh 0.2%[12.7 µM], BAZ2B inh -20.3%, PI5P4K alpha inh 8.4 and L3MBTL1 inh -1.7%.
For CCOc1cc(/C=C2\C(=N)N3N=C(S(C)(=O)=O)SC3=NC2=O)ccc1OCCOc1cccc(OC)c1 the results were HP1b binding inh inconclusive, JMJD2A Tudor inh 79.4µM*, G9a inh -0.6%[2.33 µM], BAZ2B inh 70.8µM* and PI5P4K alpha inh -79.7*.
For O=C(O)c1ccc(-c2ccc(-c3ccccc3)cc2)s1 the results were G9a inh inconclusive and BAZ2B inh 50.1µM*.
For CC(C)CC1NC(C(=O)O)Cc2c1[nH]c1ccccc21 (centres undefined) the results were HP1b binding inh 16.8%, JMJD2A Tudor inh inconclusive, BAZ2B inh -9.9% and PI5P4K alpha inh 5.5.
Screening O=S(=O)(c1cccc(C(F)(F)F)c1)N1CCN(c2ccccc2)CC1 returned HP1b binding inh 35.8%, JMJD2A Tudor inh 8.2%, G9a inh 2.4%[59 µM] and BAZ2B inh 5.8%.
Screening CN1CCN(C2=C(Cl)C(=O)C(c3cnc(N4CCCCC4)s3)=C(Cl)C2=O)CC1 returned HP1b binding inh inconclusive, JMJD2A Tudor inh 4.47µM*, G9a inh 8.9%[59 µM], BAZ2B inh 12.7%, PI5P4K alpha inh -89.0* and L3MBTL1 inh -24.7%.
For CCCC(=O)Nc1cc(C(=O)O)ccc1Sc1ccc(C)cc1 the results were HP1b binding inh 34.5%, JMJD2A Tudor inh -11.6%, G9a inh 44.7µM*, BAZ2B inh 1.5% and PI5P4K alpha inh 5.9.
`COc1ccc(OC)c(-c2noc(CSc3nnc(-c4ccccc4)n3-c3ccccc3)n2)c1` gave HP1b binding inh 9.5%, JMJD2A Tudor inh -22.9%, G9a inh -33.9%[59 µM] and BAZ2B inh -20.0%.
For COc1ccc(CCNc2nc3ccccc3n3cnnc23)cc1OC the results were HP1b binding inh 28.9%, JMJD2A Tudor inh -8.9%, G9a inh 20.8%, BAZ2B inh -1.5%, PI5P4K alpha inh -3.9 and L3MBTL1 inh 8.7%.
Cc1ccc(Cc2nc3ccccc3nc2SCC(=O)NCc2ccccc2Cl)cc1 was read as HP1b binding inh 30.3%[57 µM], JMJD2A Tudor inh -6.5%, G9a inh 5.9%[59 µM] and BAZ2B inh -16.5%.
CCOC(=O)Cn1c(=O)oc2cc(S(=O)(=O)N3CCN(c4cccc(C)c4)C(C)C3)ccc21 (centres undefined) was read as HP1b binding inh 16.5%, JMJD2A Tudor inh -21.5%, G9a inh -10.2%[59 µM] and BAZ2B inh -19.7%.
For COCCn1c(=O)c(-c2ccc(Cl)cc2)nc2cnc(Nc3ccccc3)nc21 the results were G9a inh -3.7%[0.501 µM].
For O=c1c2cc(F)ccc2sn1-c1ccccc1 the results were HP1b binding inh 0.5%, JMJD2A Tudor inh 8.91µM*, G9a inh 0.0%[0.501 µM], BAZ2B inh 10µM*, PI5P4K alpha inh -85.3* and L3MBTL1 inh -4.5%.
`O=C(CN1C(=O)c2cccnc2Sc2ccccc21)Nc1cc(F)ccc1F` gave HP1b binding inh -18.1%, JMJD2A Tudor inh -18.7%, G9a inh 2.0%[59 µM] and BAZ2B inh -11.8%.
Screening Cc1nc(NC(=O)CSc2cc(C)c3ccccc3n2)c(Cl)cc1Cl returned HP1b binding inh 21.7%, JMJD2A Tudor inh -27.2%, G9a inh 44.7µM*, BAZ2B inh 0.0%, PI5P4K alpha inh -2.8 and L3MBTL1 inh -11.1%.
COc1ccc(N2CCN(Cc3nc4c(c(=O)n(C)c(=O)n4C)n3C(C)C)CC2)cc1 was read as HP1b binding inh 20.7%, JMJD2A Tudor inh -11.2%, G9a inh -25.9%[59 µM] and BAZ2B inh 1.6%.
Screening Cc1nnc(SCC(=O)NCc2ccc3c(c2)OCO3)[nH]c1=O returned HP1b binding inh 23.8%, JMJD2A Tudor inh -16.9%, G9a inh 50.1µM*, BAZ2B inh -31.8% and L3MBTL1 inh 1.7%.
Cc1ccccc1-n1c(-c2ccco2)n[nH]c1=S was read as HP1b binding inh -10.3%, JMJD2A Tudor inh 3.16µM*, G9a inh 7.08µM*, BAZ2B inh -9.3%, PI5P4K alpha inh 1.1 and L3MBTL1 inh 0.7%.
For COc1cc(OC)cc(-c2cc3cc4c(cc3cn2)OCO4)c1 the results were HP1b binding inh 14.3%, JMJD2A Tudor inh -8.5%, PI5P4K alpha inh 10.9 and L3MBTL1 inh -4.2%.
`CCN(CC)CCN(C(=O)c1ccc2ccccc2c1)c1nc2ccc(OC)cc2s1` gave HP1b binding inh -10.5%[57 µM], JMJD2A Tudor inh inconclusive, G9a inh 79.4µM*, BAZ2B inh inconclusive and PI5P4K alpha inh -8.4.
For COc1ccc(S(=O)(=O)Nc2cc3c(cc2NCc2ccccc2)n(C)c(=O)n3C)cc1OC the results were HP1b binding inh -11.1%, JMJD2A Tudor inh inconclusive, G9a inh 12.6µM* and BAZ2B inh 50.1µM*.

Source: PubChem (National Center for Advancing Translational Sciences (NCATS))
